Experimental findings from ChEMBL document CHEMBL1961873, “Compounds: GSK PKIS; Assays: Nanosyn kinase panel” (2012) are described below.

Assay [1] concerns the target T1, Muscle, skeletal receptor tyrosine-protein kinase (Homo sapiens) (UniProt O15146).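 Further: reported value is the mean percent inhibition of MuSK kinase.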
T1 sequence (whole entry): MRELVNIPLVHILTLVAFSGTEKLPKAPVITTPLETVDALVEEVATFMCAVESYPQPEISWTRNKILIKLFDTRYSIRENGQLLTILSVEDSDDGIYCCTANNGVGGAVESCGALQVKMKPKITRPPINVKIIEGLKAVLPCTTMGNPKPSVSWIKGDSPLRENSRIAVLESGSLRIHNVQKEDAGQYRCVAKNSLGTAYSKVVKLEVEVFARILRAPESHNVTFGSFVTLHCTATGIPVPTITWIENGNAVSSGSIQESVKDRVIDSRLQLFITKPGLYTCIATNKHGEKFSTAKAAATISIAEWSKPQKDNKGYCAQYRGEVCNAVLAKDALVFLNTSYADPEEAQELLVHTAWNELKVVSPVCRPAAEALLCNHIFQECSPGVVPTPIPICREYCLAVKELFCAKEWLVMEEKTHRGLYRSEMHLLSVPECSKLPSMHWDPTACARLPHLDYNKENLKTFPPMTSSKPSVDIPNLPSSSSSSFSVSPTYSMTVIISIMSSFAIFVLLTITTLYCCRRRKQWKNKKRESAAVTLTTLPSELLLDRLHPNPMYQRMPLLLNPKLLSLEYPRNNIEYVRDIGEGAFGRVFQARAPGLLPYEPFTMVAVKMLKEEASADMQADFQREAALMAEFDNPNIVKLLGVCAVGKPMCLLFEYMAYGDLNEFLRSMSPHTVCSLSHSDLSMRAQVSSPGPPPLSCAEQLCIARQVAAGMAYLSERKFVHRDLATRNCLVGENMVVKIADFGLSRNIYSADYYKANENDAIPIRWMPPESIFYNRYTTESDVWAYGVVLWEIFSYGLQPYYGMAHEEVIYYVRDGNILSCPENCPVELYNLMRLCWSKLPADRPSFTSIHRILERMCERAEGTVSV
As to conditions: at 1 µM.

Assay [2] addresses Platelet-derived growth factor receptor alpha (Homo sapiens) (UniProt P16234). As to conditions: at 0.1 µM.
Assay [3] has the same target. As to conditions: at 1 µM.
Assay [4] relates to Platelet-derived growth factor receptor alpha (Homo sapiens), P16234 [D842V]. The settings on record: at 0.1 µM.
Assay [5] has the same test system. The settings on record: at 1 µM.
The test system of assay [6] is Platelet-derived growth factor receptor alpha (Homo sapiens), P16234 [T674I]. As to conditions: at 0.1 µM.
Assay [7] has the same test system. The settings on record: at 1 µM.
The test system of assay [8] is Platelet-derived growth factor receptor alpha (Homo sapiens), P16234 [V561D]. The settings on record: at 0.1 µM.
Assay [9] shares this test system. The settings on record: at 1 µM.
Assay [10] deals with Platelet-derived growth factor receptor beta (Homo sapiens) (UniProt P09619). As to conditions: at 0.1 µM.

The term inhibition denotes the relative decrease from the control value, in per cent.

Sequence of Platelet-derived growth factor receptor alpha (Homo sapiens), P16234 [V561D] (P16234 whole entry V561D): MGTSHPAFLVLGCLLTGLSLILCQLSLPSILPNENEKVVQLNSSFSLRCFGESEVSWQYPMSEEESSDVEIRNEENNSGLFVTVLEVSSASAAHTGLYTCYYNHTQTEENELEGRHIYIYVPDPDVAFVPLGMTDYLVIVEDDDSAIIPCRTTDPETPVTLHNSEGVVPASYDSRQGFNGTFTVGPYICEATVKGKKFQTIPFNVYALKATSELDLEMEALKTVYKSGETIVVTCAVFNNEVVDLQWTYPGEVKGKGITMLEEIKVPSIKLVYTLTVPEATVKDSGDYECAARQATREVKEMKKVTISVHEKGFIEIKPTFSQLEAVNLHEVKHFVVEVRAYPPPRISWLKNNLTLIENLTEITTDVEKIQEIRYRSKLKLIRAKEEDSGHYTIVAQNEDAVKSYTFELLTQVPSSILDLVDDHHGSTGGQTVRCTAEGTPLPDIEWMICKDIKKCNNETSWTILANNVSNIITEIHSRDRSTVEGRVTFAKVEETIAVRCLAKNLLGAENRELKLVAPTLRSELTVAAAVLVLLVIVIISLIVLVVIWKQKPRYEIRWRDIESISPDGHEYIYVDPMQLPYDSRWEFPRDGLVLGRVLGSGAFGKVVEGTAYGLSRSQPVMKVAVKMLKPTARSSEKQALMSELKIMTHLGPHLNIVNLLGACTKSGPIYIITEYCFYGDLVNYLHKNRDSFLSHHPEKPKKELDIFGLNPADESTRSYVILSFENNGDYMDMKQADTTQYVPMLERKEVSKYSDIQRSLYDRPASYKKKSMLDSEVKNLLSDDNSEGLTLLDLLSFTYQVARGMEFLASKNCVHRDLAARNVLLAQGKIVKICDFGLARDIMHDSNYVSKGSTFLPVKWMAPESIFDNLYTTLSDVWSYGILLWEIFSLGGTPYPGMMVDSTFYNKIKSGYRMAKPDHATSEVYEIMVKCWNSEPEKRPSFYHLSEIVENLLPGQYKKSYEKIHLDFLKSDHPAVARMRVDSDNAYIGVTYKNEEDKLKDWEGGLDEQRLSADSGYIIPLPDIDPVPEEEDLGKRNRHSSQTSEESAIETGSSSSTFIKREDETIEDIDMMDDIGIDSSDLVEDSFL
Sequence of Platelet-derived growth factor receptor alpha (Homo sapiens) (P16234 whole entry): as the sequence (P16234 whole entry V561D) above, with D561V counted along it
Sequence of Platelet-derived growth factor receptor alpha (Homo sapiens), P16234 [T674I] (P16234 whole entry T674I): as the sequence (P16234 whole entry V561D) above, with D561V, T674I counted along it
Sequence of Platelet-derived growth factor receptor alpha (Homo sapiens), P16234 [D842V] (P16234 whole entry D842V): as the sequence (P16234 whole entry V561D) above, with D561V, D842V counted along it
Sequence of Platelet-derived growth factor receptor beta (Homo sapiens) (P09619 whole entry): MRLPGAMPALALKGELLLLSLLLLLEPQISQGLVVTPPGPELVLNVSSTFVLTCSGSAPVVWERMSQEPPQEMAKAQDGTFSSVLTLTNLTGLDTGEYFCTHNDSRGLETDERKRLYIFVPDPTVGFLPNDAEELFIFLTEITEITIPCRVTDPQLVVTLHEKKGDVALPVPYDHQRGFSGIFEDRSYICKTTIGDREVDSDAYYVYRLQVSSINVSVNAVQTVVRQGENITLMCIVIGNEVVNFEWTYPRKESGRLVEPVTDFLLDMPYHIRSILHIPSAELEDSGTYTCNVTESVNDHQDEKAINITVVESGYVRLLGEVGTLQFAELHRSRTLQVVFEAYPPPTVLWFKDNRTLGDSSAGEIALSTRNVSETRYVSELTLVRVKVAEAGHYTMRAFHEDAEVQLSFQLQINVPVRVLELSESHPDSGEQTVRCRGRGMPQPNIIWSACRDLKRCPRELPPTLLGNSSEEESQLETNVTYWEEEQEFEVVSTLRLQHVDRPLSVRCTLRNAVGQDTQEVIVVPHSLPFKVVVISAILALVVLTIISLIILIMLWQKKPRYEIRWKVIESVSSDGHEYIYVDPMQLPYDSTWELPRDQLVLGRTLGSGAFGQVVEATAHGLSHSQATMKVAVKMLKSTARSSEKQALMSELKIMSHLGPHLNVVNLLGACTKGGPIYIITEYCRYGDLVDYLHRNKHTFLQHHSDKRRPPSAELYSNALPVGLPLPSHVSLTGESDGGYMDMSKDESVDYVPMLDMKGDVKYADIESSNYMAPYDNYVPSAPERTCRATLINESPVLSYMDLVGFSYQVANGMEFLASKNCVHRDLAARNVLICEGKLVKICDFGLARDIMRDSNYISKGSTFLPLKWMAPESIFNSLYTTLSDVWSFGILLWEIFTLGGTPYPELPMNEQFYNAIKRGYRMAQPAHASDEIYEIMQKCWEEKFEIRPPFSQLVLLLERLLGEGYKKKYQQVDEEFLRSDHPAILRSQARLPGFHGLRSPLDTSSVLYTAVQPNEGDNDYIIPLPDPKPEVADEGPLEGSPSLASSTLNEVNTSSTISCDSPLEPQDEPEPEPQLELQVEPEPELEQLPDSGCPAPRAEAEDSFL

Take `O=C1Nc2ccc(-c3cccnc3)cc2C1=Cc1cc(Br)c(O)c(Br)c1`: the inhibition was found to be 5.67% in [1]; 10.2% in assay [2]; 20.2% in assay [3]; 4.65% in [4]; 12.5% in assay [5]; 5.16% in assay [6]. The inhibition in assay [7] was 5.71%; in assay [8], 5.57%; in assay [9], 23.6%; in assay [10], 1.45%.

With `CS(=O)(=O)Nc1cccc(-c2ccc3c(NC(=O)C4CC4)n[nH]c3c2)c1`, the inhibition turned out to be 3.16% in assay [1]; 3.7% in assay [2]; 13.2% in [3]; 4.33% in [4]; 8.89% in assay [5]; 0.91% in assay [6]. In addition, the inhibition in assay [7] was -1.66%; in [8], 1.13%; in assay [9] it was 6.51%; in [10] it was -2.19%.

Turning to `NS(=O)(=O)c1ccc(Nc2cc(-c3cccc(O)c3)n[nH]2)cc1`, the inhibition in [1] amounted to 12.9%; in assay [2] it was 16.7%; in [3], 40.4%; in assay [4], 4.21%; in assay [5], 13.8%; in [6] it was 12.8%. Also, the inhibition in assay [7] is 6.05%; in assay [8] it was 17.7%; in assay [9], 49%; in [10] it was 9.08%.

As for `CCn1c(-c2nonc2N)nc2ccc(F)cc21`, the inhibition in assay [1] came to 3.46%; in [2] it was 9.43%; in assay [3], 8.14%; in assay [4] it was 3.01%; in [5] it was 3.62%; in [6], 8.13%. Besides, the inhibition was determined as 10.2% in assay [7], 5.36% in assay [8], 2.86% in assay [9] and 5.06% in [10].

On to `CCS(=O)(=O)c1ccc(OC)c(Nc2ncc(-c3cccc(OC)c3)o2)c1`, for which the inhibition in assay [2] turned out to be 23.5%; in [3] it was 58.4%; in assay [4], 10.9%; in assay [5], 55.3%; in assay [6] it was 4.09%; in [7], 10.2%. In addition, the results for the inhibition in [8], in assay [9] and in assay [10] were 19.6%, 68.7% and 43.7%, respectively.

As for `NC(=O)c1cccc(Nc2nccc(Nc3cccc(F)c3)n2)c1`, the inhibition in assay [1] turned out to be 7.74%; in assay [2], 7.13%; in assay [3], 43.4%; in [4], 1.84%; in assay [5], 33.6%; in assay [6], 0.83%. The inhibition in assay [7] came out at 5.92%; in assay [8] it was 6.64%; in [9], 46%; in assay [10], 11.5%.

On to `Cc1cc(-c2ccccn2)cc(C)c1/C=C/c1cncc(-c2nn[nH]n2)c1`, for which the inhibition is 5.02% in [1]; 4.62% in [2]; 15.4% in assay [3]; -0.56% in assay [4]; 2.51% in assay [5]; 4.3% in [6]. In addition, the inhibition is 8.72% in assay [7], 3.13% in [8], 7.97% in [9] and 4.53% in assay [10].

Consider `CN(c1ccc(NC(=O)Nc2ccc(OC(F)(F)F)cc2)cc1)c1ccnc(Nc2cccc(S(N)(=O)=O)c2)n1`, for which the inhibition in assay [1] is 58.5%; in [2] it was 76.3%; in assay [3] it was 86.7%; in [4], 9.66%; in [5] it was 46.4%; in assay [6], 46.9%. In addition, the inhibition in assay [7] came to 87.1%; in assay [8], 87.2%; in assay [9] it was 96.8%; in assay [10] it was 67.5%.

On to `Cc1cc(Cl)cc2c1NC(=O)C2=NNc1ccc(S(N)(=O)=O)cc1`, for which the inhibition stood at 0.5% in [1]; 5.26% in assay [2]; 20.5% in assay [3]; 4.17% in [4]; 9.86% in [5]; 6.4% in assay [6]. Moreover, the inhibition in assay [7] amounted to 9.82%; in assay [8], 9.46%; in [9] it was 25.8%; in [10] it was 2.83%.

Take `Cc1cc(O)cc(C)c1/C=C/c1cncc(C(=O)N(C)C)c1`: the inhibition in assay [1] is 8.5%; in [2], 11.8%; in assay [3], 13.3%; in assay [4], 3.51%; in assay [5] it was 3.16%; in [6] it was 8.15%. Further, the inhibition in assay [7] came to 1.18%; in [8], 1.47%; in assay [9], 5.39%; in assay [10], 5.76%.

As for `C[C@@H](Oc1cc(-n2cnc3ccc(OC[C@@H](O)CO)cc32)sc1C(N)=O)c1ccccc1Cl`, the inhibition came to 51.4% in assay [1]; 13.8% in assay [2]; 62.4% in assay [3]; 4.15% in [4]; 40.5% in assay [5]; 0.37% in assay [6]. Further, the inhibition in assay [7] was 51.2%; in assay [8], 7.79%; in assay [9], 50.1%; in assay [10], 7.9%.

For the compound `N#Cc1c(NC(=O)c2ccccc2F)sc2c1CCCC2`, the inhibition in assay [1] is 1.48%; in assay [2], 1.47%; in assay [3], 5.27%; in assay [4], 1.43%; in [5], 3.35%; in assay [6], 1.66%. The inhibition in assay [7] worked out at 4.03%; in assay [8], 2.72%; in assay [9], 3.24%; in [10], 1.07%.

As for `FC(F)(F)c1ccc(-c2nn3ncccc3c2-c2ccnc(Nc3ccc4c(c3)OCCO4)n2)cc1`, the inhibition in assay [1] was 15%; in [2], 9.5%; in assay [3], 19.5%; in assay [4], 1.06%; in [5] it was 5.73%; in assay [7], 5.8%. For the same compound, the inhibition in [8] is 6.7%; in assay [9], 11.7%; in [10] it was 9.78%.

With `COc1cccc(-n2ncc3c(N/N=C/c4ccc(S(C)(=O)=O)cc4)ncnc32)c1`, the inhibition in assay [1] was 23.3%; in [2] it was 43.7%; in assay [3], 77.8%; in [4], 51.8%; in [5], 89%; in assay [6], 21%. In addition, the inhibition in assay [7] was 80.5%; in assay [8] it was 44.1%; in assay [9], 86.2%; in [10] it was 52.4%.

On to `c1ccc(Cc2nc3ccc(Nc4ncnc5ccccc45)cc3[nH]2)cc1`, for which the inhibition in assay [1] was 3.78%; in assay [2] it was 8.25%; in [3], 17%; in [4], -0.75%; in assay [5] it was 1%; in assay [6], 3.02%. The inhibition amounted to 5.74% in assay [7], 3.34% in assay [8], 12.9% in [9] and 4.81% in assay [10].

As to `CC(C)c1ccc(Nc2nccc(-c3cnn4ncccc34)n2)cc1`, the inhibition in [1] was determined as 8.57%; in [2] it was 13%; in [3] it was 43.5%; in [4] it was 6.98%; in assay [5], 43%; in assay [6], 12.4%. Further, the inhibition in [7] is 63.6%; in [8] it was 18.9%; in assay [9], 55.2%; in assay [10] it was 9.63%.

Consider `CCOc1nccc2c1nc(-c1nonc1N)n2CC`, for which the inhibition in assay [1] was found to be 8.7%; in assay [2], 11.7%; in assay [3], 19.1%; in assay [4] it was 1.89%; in [5], 6.37%; in assay [6], 10.8%. Besides, the inhibition in assay [7] is 9.83%; in assay [8] it was 6.37%; in assay [9], 5.39%; in [10] it was 7.89%.
